Results on 13 molecules are retold here after PubChem BioAssay (NCI).

Common to all, as to assay: NCI-60 one-dose screen, 48 h (100 = growth as untreated, 0 = no growth, -100 = all killed)
Settings in all cases: 10 µM unless noted

Assay [1] has as its system HCT-15 colon.
In assay [2] the test system is HT29 colon.
For assay [3], the system named is SNB-75 CNS.
Assay [4] deals with SNB-19 CNS.
The subject of assay [5] is U251 CNS.
For assay [6], the system named is PC-3 prostate.
Assay [7] concerns SK-MEL-5 melanoma.
The subject of assay [8] is UACC-62 melanoma.
In assay [9] the test system is LOX IMVI melanoma.
The subject of assay [10] is SK-MEL-28 melanoma.

About 83,000 compounds went through this panel and 20% of them were active in at least one assay; those are over-represented in the sample as a whole.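 The test compound was applied at a single concentration to cells in 96-well plates for 48 hours, and percent growth was recorded.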 A number with no mark means an inactive call. The source made the active and inactive calls. The calls were made as follows: active = growth percent below 10; inactive = the rest.

As to `CCCCNC(=O)Oc1ccc(/C(=C(/CC)Cc2ccccc2)c2ccc(OCCCN(C)C)cc2)cc1`, the growth in assay [1] was 57.7%; in assay [2], 15.4%; in assay [3], 75.5%; in [4], 90.7%; in assay [5] it was 68.9%; in assay [6], 81.2%. Further, the growth was 84.5% in [7], 106% in [8], 59% in assay [9] and 95.9% in [10].

Take `Nc1ccc(S(=O)(=O)Nc2cc(I)cc(I)c2)cc1`: the growth in assay [1] is 112%; in assay [2], 107%; in assay [3], 97.6%; in assay [4] it was 116%; in [5] it was 106%; in [6], 97.2%. The growth was 105% in assay [7], 107% in assay [8], 104% in [9] and 105% in assay [10].

On to `COc1cc(NC(C)CCCN2C(=O)c3ccccc3C2=O)c2nccc(C)c2c1OC` (stereo not given), for which the growth in assay [1] is 102%; in assay [2], 107%; in [3] it was 102%; in assay [4], 109%; in [5], 101%; in assay [6], 58.6%. Also, the growth in assay [7] is 69.5%; in assay [8], 84%; in [9], 82.8%; in assay [10], 113%.

Regarding `Cc1ccc(-c2cn3cc([N+](=O)[O-])ccc3n2)cc1`, the growth in [1] was 80.2%; in assay [2], 91.6%; in assay [3] it was 77.5%; in assay [4] it was 92.1%; in assay [5] it was 85.6%; in assay [6] it was 77.1%. For the same molecule, the growth in assay [7] is 58.9%; in [8], 82.6%; in assay [9] it was 58.3%; in [10], 94.3%.

With `Cc1nccc2c3ccc(OCc4cn(-c5ccc(Br)cc5)nn4)cc3n(CCCc3ccccc3)c12`, the growth in [1] was 60.5%; in assay [2], 10.5%; in assay [3] it was 26.7%; in assay [4], 56.1%; in assay [5] it was -61% (active); in [6] it was 14.1%. Also, the growth in [7] was 30.4%; in assay [8], 6.16% (active); in assay [9], -39.6% (active); in [10], -67.6% (active).

Consider `CC(Cc1cccc(C(F)(F)F)c1)NCCOC(=O)c1ccccc1` (stereo not given), for which the growth in assay [1] was 105%; in assay [2], 115%; in assay [3] it was 99.5%; in [4] it was 100%; in assay [5], 104%; in assay [6] it was 103%. Also, the growth is 89.5% in assay [7], 102% in assay [8], 96.3% in assay [9] and 107% in assay [10].

With `COc1cc(NS(C)(=O)=O)ccc1Cc1c2ccccc2nc2ccccc12`, the growth in assay [1] is 18.3%; in [2], 8.23% (active); in assay [3] it was 21.4%; in assay [4], 25.9%; in assay [5], 18.7%; in assay [6] it was 55.2%. The growth was 8.33% (active) in assay [7], 26.1% in assay [8], -26.2% (active) in assay [9] and 50.7% in assay [10].

With `CCOc1ccccc1C(=O)N1CCN(c2cc(Cl)cc(Cl)c2)CC1`, the growth in assay [1] is 11.2%; in assay [2], -27.4% (active); in [3], 34.3%; in assay [4] it was 24%; in [5] it was 12.5%; in assay [6] it was 10.6%. For the same molecule, the growth in assay [7] is -44.1% (active); in assay [8] it was 19.5%; in assay [9] it was 17.7%; in assay [10], 54.7%.

Take `COc1cc([C@@H]2c3cc4c(cc3C(OC3O[C@@H]5COC(C)O[C@H]5[C@H](O)[C@H]3O)C3COC(=O)[C@@H]32)OCO4)cc(OC)c1O` (stereo not given in full): the growth in assay [1] was 73.1%; in [2], 64.5%; in [3], 31.2%; in assay [4], 27.4%; in [5], 13.5%; in assay [6], 63.3%. For the same molecule, the growth is 17.4% in assay [7], 33.7% in assay [8], 12% in assay [9] and 61.4% in assay [10].

As to `COc1ccc2c(c1)OC(N)=C(C#N)C2c1ccc(F)c(F)c1` (stereo not given), the growth is 29.6% in assay [1]; 3.2% (active) in [2]; 9.47% (active) in assay [3]; 28.7% in assay [4]; 31% in assay [5]; 24.2% in assay [6]. For the same molecule, the growth was 24.2% in assay [7], 38.1% in assay [8], 54.2% in assay [9] and 68.2% in [10].

Take `COc1ccc(-c2c(C#N)cnc(N)c2-c2nc3cc(C)c(C)cc3[nH]2)cc1`: the growth is 60.3% in assay [1]; 37.3% in assay [2]; 84.2% in assay [3]; 67.6% in assay [4]; 1.05% (active) in assay [5]; 57.8% in [6]. Moreover, the growth is 32.2% in assay [7], 56.1% in assay [8], 59.6% in assay [9] and 77% in assay [10].

Consider `S=c1[nH]nc(Cn2c3ccccc3c3ccncc32)o1`, for which the growth was 110% in [1]; 94.6% in [2]; 102% in assay [3]; 98.6% in assay [4]; 94.8% in [5]; 99.4% in [6]. The growth is 102% in [7], 93.3% in [8], 97.8% in assay [9] and 101% in assay [10].

`CCCCOc1nc2ccc(Cl)cc2cc1/C=C/C(=O)/C=C/c1ccc(Cl)cc1`: the growth was 81.9% in [1]; 25.2% in assay [2]; 86.4% in assay [3]; 93.9% in assay [4]; 35.3% in [5]; 57.5% in assay [6]. For the same molecule, the growth in [7] was 49.4%; in [8], 67.5%; in assay [9], 24.1%; in assay [10], 81.9%.
